# Reference: PubChem BioAssay (NCI)
# Values joined by “and” are separate entries in the source; they are usually repeats but may differ in a detail not shown here. Equal entries are not always repeated. The panel holds about 83,000 compounds, 20% with a hit somewhere; the sample as a whole holds those more often.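 48-hour exposure, single concentration, 96-well plates; percent growth endpoint where 0 means no net growth. Active: below 10.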 A number with no mark means an inactive call. Active and inactive are the calls of the source.
# Test system: MDA-MB-468 breast
# Assay: NCI-60 one-dose screen, 48 h (100 = growth as untreated, 0 = no growth, -100 = all killed)
# Details: 10 µM unless noted
row,SMILES,growth
1,Cc1ccc(C2=NN(c3ccc(S(=O)(=O)NC(=O)NCc4ccccc4)cc3)C(c3ccc(N(C)C)cc3)C2)c(C)c1 (stereo not given),49.4%
2,COc1ccc2c(c1OC)C(=O)O[C@@H]2[C@H]1c2c(c(C#CC#Cc3ccc(F)c(F)c3)c3c(c2OC)OCO3)CCN1C,72.4%
3,CC1OC(n2c3ccccc3c3c4c(c5c6ccccc6[nH]c5c32)C(=O)N(CCN2CCCC2)C4=O)CC(O)C1O (stereo not given),26.2%
4,CCN(C(=O)N1CCN(c2cc3c(cc2F)c(=O)c(C(=O)O)cn3C2CC2)CC1)c1nc(-c2ccc(Cl)cc2)cs1,-2.66% (active)
5,O=C(NCc1ccc(Cl)cc1Cl)C1CCC(=O)N1c1cccs1 (stereo not given),115%
6,Cc1[nH]c(C(=O)Nc2ccc(C(=O)N3CCN(c4cc5c(cc4F)c(=O)c(C(=O)O)cn5C4CC4)CC3)cc2OC(C)C)c(Cl)c1Cl,85.9%
7,O=C(NN1C(=O)CSC1c1cccc([N+](=O)[O-])c1)c1ccc(NC(=O)c2ccccn2)cc1 (stereo not given),98.8%
8,CCOc1ccc(-c2nc3ccc(-c4nc5ccc(N6CCN(C)CC6)cc5[nH]4)cc3[nH]2)cc1,-85.2% (active)
9,Cc1ccc(C)c(C(O)(c2cc(C)ccc2C)C2(O)CCCCC2)c1,90.5%
10,COc1ccc2c(c1)oc1c(C)c3c(c(C)c12)C(=O)N(N)C3=O,59.7%
11,O=C(N/N=C/c1cccs1)c1[nH]c2ccc(Br)cc2c1-c1ccccc1,-8.42% (active)
12,COc1cc2cc(OC(C)=O)c3cc4c(cc3c2c(OC)c1OC)OCO4,96.4%
13,CCOC(=O)/C(=C/c1ccc(OC)cc1)N(CC)CC,106%
14,Cc1oc2c(Cc3ccc(NC(=O)c4ccc(Cl)cc4)cc3)ncnc2c1C(=O)NO,92.1%
15,CNC(=O)c1cc(Oc2ccc(NC(=O)Nc3ccc(Cl)c(C(C)(C)C)c3)c(F)c2)ccn1,7.76% (active)
16,CC(NC(=O)c1ccccc1)C(=O)Nc1ccccc1 (stereo not given),109%
17,COc1ccc(N(C)c2ncnc3occ(C)c23)cc1,30.2%
18,CC(C)N(CCNc1nc(C(Cl)(Cl)Cl)nc2cc(Cl)ccc12)C(C)C,-50% (active)

row,SMILES,growth
1,CCOc1ccc(I)cc1,105%
2,CC(C)=CCC[C@@H](C)[C@H]1CC[C@@]2(C)C3=C(CC[C@]12C)[C@@]1(C)CC[C@H](O)C(C)(C)[C@@H]1CC3,102%
3,COC(=O)c1cc(O)c2c(c1C(=O)OC)C[C@H]1[C@@H]3CC=C4C[C@@H](O)CC[C@]4(C)[C@H]3CC[C@]21C,35.3%
4,CNS(=O)(=O)Nc1nccc(Cc2c(C)c3ccc(Oc4ncccn4)cc3oc2=O)c1F,62.9%
5,CCN1C(=O)N(CC)C2C1NN=c1s/c(=C\c3ccccc3Br)c(=O)n12 (stereo not given),27.5%
6,COc1cc(/C=C2\C(=O)N(c3c(Cl)cccc3Cl)c3ccccc32)cc(OC)c1O,57.4%
7,O=C(/C=C/c1cccc(O)c1)c1cccc(-n2cc(-c3ccccc3)[nH]c2=O)c1,73.4%
8,O=C(/C=C/c1ccc(Cl)s1)c1ccc(Cl)s1,88.1% and 79.5%
9,COc1cc(/C=C/C(=O)c2ccc(NC(=O)CSc3nnc(-c4ccc5nc(-c6ccccc6)[nH]c5c4)o3)cc2)cc(OC)c1OC,94.9%
10,CCCCOc1ccc(/C=C2/SC(N3CCCC3)=NC2=O)cc1,93.1%
11,O=C(Nc1cccnc1Nc1ccc(Cl)cc1)c1cn(Cc2ccc(F)cc2)nn1,99.5%
12,O=C(Nc1ccc(F)cc1)Nc1ccc(NC(=O)c2cc(Cl)nc3ccccc23)cc1,38.7%
13,COc1ccc(Cl)cc1NC(=O)c1cc2c(n1C)-c1nc(NC(=O)C(C)(C)C)sc1CC2,96.7%
14,COC(=O)C1CCc2sc3ncnc(Nc4cn[nH]c4C(=O)Nc4ccc(CN5CCN(C)CC5)cc4)c3c21 (stereo not given),37.3%
15,C[C@H]1[C@H](OC(=O)CCC(=O)O)O[C@@H]2O[C@]3(C)CC[C@H]4[C@H](C)CC[C@@H]1[C@@]24OO3,29.1%
16,CCCCNCC(O)c1cc2c(Cl)cc(Cl)cc2c2cc(C(F)(F)F)ccc12 (stereo not given),-86.2% (active)
17,O=C1c2ccccc2C(=O)c2c([N+](=O)[O-])ccc(Cl)c21,-5.53% (active)
